We go through ten compounds from PubChem BioAssay (NCI).

Test systems include SR leukemia; RPMI-8226 leukemia; OVCAR-8 ovarian; OVCAR-5 ovarian; OVCAR-4 ovarian; IGROV1 ovarian; OVCAR-3 ovarian; HS 578T breast; NCI/ADR-RES ovarian; T-47D breast; BT-549 breast; SW-620 colon; MCF7 breast; HCT-116 colon; HCC-2998 colon; KM12 colon; SK-OV-3 ovarian; MDA-MB-435 melanoma.
Common to all, as to assay: NCI-60 one-dose screen, 48 h (100 = growth as untreated, 0 = no growth, -100 = all killed)
What all share (details): 10 µM unless noted

“And” between values parts separate entries of the source, which are not always exact repeats. Identical values can stand only once. About 83,000 compounds went through this panel and 20% of them were active in at least one assay; those are over-represented in the sample as a whole.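 Cell lines were cultured in 96-well plates, exposed to a single compound concentration, and assessed for percent growth 48 hours later.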 The source made the active and inactive calls. Rule for the calls: active = growth percent below 10; inactive = the rest.

`O=[N+]([O-])c1ccc(/C=N\NC(=S)Nc2ccc(F)cc2)cc1`: the growth was 99.7% (inactive) with SR leukemia; 100% (inactive) and 85.2% (inactive) in the assay with RPMI-8226 leukemia; 94.1% (inactive) and 95.3% (inactive) with OVCAR-8 ovarian; 115% (inactive) and 94.7% (inactive) in the assay with OVCAR-5 ovarian; 92.6% (inactive) in the assay on OVCAR-4 ovarian; 96.8% (inactive) and 99.1% (inactive) in the assay with IGROV1 ovarian. The growth with OVCAR-3 ovarian is 129% (inactive) and 109% (inactive); in the assay on HS 578T breast, 93.4% (inactive); in the assay on NCI/ADR-RES ovarian, 100% (inactive) and 89.8% (inactive); in the assay on T-47D breast, 94.5% (inactive) and 88.4% (inactive); in the assay on BT-549 breast, 97.9% (inactive); in the assay on SW-620 colon, 106% (inactive) and 94.1% (inactive). For the same compound, the growth in the assay with MCF7 breast is 89% (inactive) and 97.8% (inactive); with HCT-116 colon, 71.7% (inactive) and 53% (inactive); with HCC-2998 colon it was 106% (inactive) and 87.6% (inactive); in the assay with KM12 colon, 98.6% (inactive) and 81.3% (inactive).

With `CN1CCN(CCC=C2c3ccccc3Sc3ccc(S(=O)(=O)N(C)C)cc32)CC1`, the growth is 2.47% (active) in the assay on SR leukemia; 83.8% (inactive) and 95.7% (inactive) in the assay on OVCAR-8 ovarian; 80.1% (inactive) in the assay on OVCAR-5 ovarian; 80.6% (inactive) and 85.2% (inactive) with OVCAR-4 ovarian; 87.7% (inactive) and 96.7% (inactive) with SK-OV-3 ovarian; 62.1% (inactive) and 58.2% (inactive) in the assay with IGROV1 ovarian. Further, the growth is 91.4% (inactive) and 71.7% (inactive) with OVCAR-3 ovarian; 52.5% (inactive) and 65.4% (inactive) in the assay with HS 578T breast; 74.7% (inactive) and 84.9% (inactive) in the assay with NCI/ADR-RES ovarian; 77.4% (inactive) in the assay on T-47D breast; 67.9% (inactive) and 70% (inactive) in the assay on BT-549 breast; 12.8% (inactive) and 6.78% (active) in the assay on MDA-MB-435 melanoma. The growth in the assay with SW-620 colon is 76.9% (inactive) and 74.2% (inactive); with MCF7 breast it was 41.2% (inactive) and 71.9% (inactive); in the assay on HCT-116 colon, 39.5% (inactive) and 45.1% (inactive); with HCC-2998 colon it was 13.9% (inactive) and 14.4% (inactive); with KM12 colon, 68.7% (inactive) and 73.4% (inactive).

As to `Cc1ccc(NCSc2ccc(Cl)cc2)cc1`, the growth was 62.5% (inactive) and 67.7% (inactive) with SR leukemia; 20.8% (inactive) in the assay on RPMI-8226 leukemia; 97.3% (inactive) and 93.2% (inactive) in the assay on OVCAR-8 ovarian; 106% (inactive) in the assay with OVCAR-5 ovarian; 96.2% (inactive) and 97% (inactive) in the assay on SK-OV-3 ovarian; 103% (inactive) and 80.7% (inactive) in the assay on IGROV1 ovarian. In addition, the growth was 71.6% (inactive) and 78.9% (inactive) in the assay on OVCAR-3 ovarian; 93.7% (inactive) and 102% (inactive) in the assay on HS 578T breast; 88% (inactive) and 95.8% (inactive) with NCI/ADR-RES ovarian; 74.3% (inactive) and 62.4% (inactive) in the assay on T-47D breast; 44.9% (inactive) and 66% (inactive) in the assay with BT-549 breast; 86.2% (inactive) and 96.6% (inactive) with SW-620 colon. Further, the growth in the assay on MCF7 breast was 86.9% (inactive) and 80.7% (inactive); with HCT-116 colon, 85% (inactive) and 91% (inactive); with HCC-2998 colon, 92.4% (inactive) and 94.9% (inactive); in the assay on KM12 colon, 61.4% (inactive) and 66.5% (inactive).

On to `c1ccc(N(c2ccccc2)c2ccccc2)cc1`, for which the growth in the assay on SR leukemia is 79.3% (inactive); in the assay with RPMI-8226 leukemia, 100% (inactive); in the assay on OVCAR-8 ovarian, 97.5% (inactive); in the assay on OVCAR-5 ovarian it was 104% (inactive); with OVCAR-4 ovarian it was 114% (inactive); in the assay with IGROV1 ovarian it was 104% (inactive). The growth in the assay with OVCAR-3 ovarian is 112% (inactive); in the assay with HS 578T breast, 110% (inactive); in the assay on NCI/ADR-RES ovarian, 105% (inactive); with BT-549 breast it was 106% (inactive); with MDA-MB-435 melanoma it was 104% (inactive); in the assay with SW-620 colon it was 103% (inactive). Also, the growth was 117% (inactive) in the assay with MCF7 breast, 99.6% (inactive) with HCT-116 colon and 105% (inactive) in the assay on KM12 colon.

With `CCCCCCCCCCCCCCCc1cc(O)ccc1N`, the growth is 74.7% (inactive) and 37.7% (inactive) in the assay with SR leukemia; 87.8% (inactive) and 87.1% (inactive) in the assay with OVCAR-8 ovarian; 92.7% (inactive) and 124% (inactive) with OVCAR-5 ovarian; 65.2% (inactive) and -19.7% (active) in the assay on OVCAR-4 ovarian; 89.2% (inactive) and 69% (inactive) in the assay on SK-OV-3 ovarian; 16.5% (inactive) and 45.2% (inactive) in the assay on IGROV1 ovarian. The growth is 66.8% (inactive) and 50.9% (inactive) in the assay with OVCAR-3 ovarian; 107% (inactive) and 95.2% (inactive) in the assay on HS 578T breast; 72.1% (inactive) and 49.7% (inactive) with NCI/ADR-RES ovarian; -5.74% (active) and -86.4% (active) in the assay with T-47D breast; -36.3% (active) and 12.7% (inactive) in the assay with BT-549 breast; 99.4% (inactive) and 87.2% (inactive) in the assay with MDA-MB-435 melanoma. Also, the growth in the assay with SW-620 colon is 114% (inactive) and 108% (inactive); with MCF7 breast, 72.2% (inactive) and 35.3% (inactive); in the assay on HCT-116 colon it was 94.4% (inactive) and 91.4% (inactive); with HCC-2998 colon, 96.4% (inactive) and 101% (inactive); in the assay with KM12 colon, 64.2% (inactive) and 72% (inactive).

As for `CCc1c(CC(=O)O)c2cc(C)ccc2n1Cc1ccc(Cl)cc1`, the growth in the assay on SR leukemia was 91.5% (inactive) and 146% (inactive); with OVCAR-8 ovarian, 82.9% (inactive) and 100% (inactive); with OVCAR-5 ovarian it was 98.2% (inactive) and 98.6% (inactive); with OVCAR-4 ovarian it was 85.5% (inactive) and 105% (inactive); with SK-OV-3 ovarian it was 97.9% (inactive) and 42.4% (inactive); with IGROV1 ovarian it was 92.3% (inactive). In addition, the growth with OVCAR-3 ovarian was 93.8% (inactive) and 110% (inactive); in the assay with HS 578T breast, 87.2% (inactive) and 113% (inactive); with NCI/ADR-RES ovarian it was 98.4% (inactive) and 98.7% (inactive); in the assay on T-47D breast, 86.3% (inactive) and -2.2% (active); with BT-549 breast, 94% (inactive) and 183% (inactive); with MDA-MB-435 melanoma, 114% (inactive) and 97.4% (inactive). Besides, the growth is 102% (inactive) in the assay on SW-620 colon; 98.1% (inactive) and 95.4% (inactive) with MCF7 breast; 125% (inactive) and 98.4% (inactive) with HCC-2998 colon; 96% (inactive) and 95.3% (inactive) in the assay with KM12 colon.

For `OCCN1CCN(CCCN2c3ccccc3Sc3ccc(Cl)cc32)CC1`, the growth with SR leukemia is 36.6% (inactive); with OVCAR-8 ovarian, 89.3% (inactive) and 107% (inactive); with OVCAR-5 ovarian it was 61.3% (inactive) and 90.7% (inactive); in the assay on OVCAR-4 ovarian it was 74.2% (inactive) and 69.8% (inactive); in the assay with SK-OV-3 ovarian it was 70% (inactive) and 87.5% (inactive); with IGROV1 ovarian, 47.7% (inactive) and 57.8% (inactive). The growth in the assay with OVCAR-3 ovarian was 83% (inactive) and 81.5% (inactive); with HS 578T breast, 63.1% (inactive) and 72.3% (inactive); in the assay with NCI/ADR-RES ovarian, 60.9% (inactive) and 76% (inactive); in the assay on T-47D breast it was 66% (inactive) and 84.1% (inactive); in the assay with BT-549 breast, 59.1% (inactive) and 74.7% (inactive); with MDA-MB-435 melanoma, -11.6% (active) and 26.5% (inactive). Moreover, the growth in the assay with SW-620 colon is 80.6% (inactive) and 83.8% (inactive); with MCF7 breast it was 77.2% (inactive); with HCT-116 colon it was 35.1% (inactive) and 66.7% (inactive); in the assay with KM12 colon it was 71.4% (inactive) and 80.5% (inactive).

`OC(COc1cccc2ccccc12)CN1CCN(c2ccc(Cl)cc2)CC1` (configuration not stated): the growth in the assay with SR leukemia was 113% (inactive) and 75.2% (inactive); in the assay on RPMI-8226 leukemia, 68.2% (inactive); in the assay with OVCAR-8 ovarian it was 79.8% (inactive) and 87.1% (inactive); in the assay with OVCAR-5 ovarian, 84.1% (inactive) and 87.3% (inactive); in the assay with OVCAR-4 ovarian, 35.2% (inactive) and 92.1% (inactive); with IGROV1 ovarian, 103% (inactive) and 84.8% (inactive). The growth with OVCAR-3 ovarian was 83.2% (inactive) and 116% (inactive); in the assay on HS 578T breast it was 68% (inactive) and 116% (inactive); in the assay with NCI/ADR-RES ovarian it was 88.6% (inactive) and 83.4% (inactive); with T-47D breast, 71.2% (inactive) and 96.1% (inactive); in the assay with BT-549 breast it was 85.4% (inactive) and 134% (inactive); in the assay on MDA-MB-435 melanoma it was 90.2% (inactive) and 94.6% (inactive). The growth is 71.7% (inactive) and 98.6% (inactive) with SW-620 colon; 83.6% (inactive) and 89.7% (inactive) in the assay on MCF7 breast; 60.2% (inactive) and 83.4% (inactive) in the assay on HCT-116 colon; 94.2% (inactive) in the assay on HCC-2998 colon; 90% (inactive) and 113% (inactive) in the assay with KM12 colon.

Consider `CCOC(=O)Nc1ccc2c(c1)/C(=N\NC(N)=S)c1ccccc1-2`, for which the growth in the assay on SR leukemia was 47.2% (inactive) and 34.7% (inactive); with RPMI-8226 leukemia it was 22.3% (inactive); in the assay with OVCAR-8 ovarian it was 34.6% (inactive) and 55.5% (inactive); in the assay on OVCAR-5 ovarian, 105% (inactive) and 92% (inactive); in the assay with OVCAR-4 ovarian, 61% (inactive) and 77.1% (inactive); in the assay on IGROV1 ovarian it was 93.5% (inactive) and 103% (inactive). Also, the growth in the assay with OVCAR-3 ovarian was 48% (inactive) and 83.4% (inactive); with HS 578T breast, 69.9% (inactive) and 92.9% (inactive); in the assay on NCI/ADR-RES ovarian it was 29.5% (inactive) and 45.6% (inactive); with T-47D breast it was 26.4% (inactive) and 31.3% (inactive); with MDA-MB-435 melanoma, 57.3% (inactive) and 59.9% (inactive); in the assay on SW-620 colon, 80.7% (inactive) and 81.2% (inactive). For the same compound, the growth in the assay with MCF7 breast was 63% (inactive) and 70.6% (inactive); with HCT-116 colon, 53.5% (inactive) and 71.4% (inactive); with HCC-2998 colon, 60.9% (inactive) and 68.9% (inactive); in the assay on KM12 colon it was 40.4% (inactive) and 54.2% (inactive).

As to `Nc1ccccc1Nc1ccccc1`, the growth in the assay with SR leukemia was 68.2% (inactive) and 72.1% (inactive); in the assay on RPMI-8226 leukemia, 42.3% (inactive) and 29.1% (inactive); in the assay on OVCAR-8 ovarian it was 95.7% (inactive) and 92.3% (inactive); in the assay with OVCAR-5 ovarian it was 129% (inactive) and 115% (inactive); in the assay on OVCAR-4 ovarian it was 93.7% (inactive) and 88.9% (inactive); in the assay with IGROV1 ovarian, 100% (inactive) and 109% (inactive). Moreover, the growth in the assay on OVCAR-3 ovarian was 79.8% (inactive) and 57% (inactive); in the assay on HS 578T breast it was 89.1% (inactive) and 102% (inactive); in the assay on NCI/ADR-RES ovarian, 88% (inactive) and 84.7% (inactive); in the assay on T-47D breast, 88.1% (inactive) and 83.5% (inactive); with MDA-MB-435 melanoma it was 91.5% (inactive); with SW-620 colon, 106% (inactive) and 112% (inactive). Besides, the growth in the assay with MCF7 breast was 93.8% (inactive) and 91.8% (inactive); in the assay on HCT-116 colon it was 86.6% (inactive) and 88.8% (inactive); in the assay with HCC-2998 colon, 98.7% (inactive) and 96.4% (inactive); in the assay on KM12 colon, 85.8% (inactive) and 79.6% (inactive).
